CHT PAM: allosterically activates the human high affinity choline transporter; CHT-expressing cells, membrane potential dye, choline EC20; active compounds read high; LV-AA mutant CHT in HEK293 cells; Q9GZV3; 0.49% of 310,000 active; AID 488977; B-score at 10 µM;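 active means initial fluorescence not abnormally high and integrated response B-score, plate-corrected, over 3 SD above library mean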
ANO1 block: inhibitors of mouse TMEM16A calcium-activated chloride channel | Q8BHY3 | HEK293 TMEM16A/YFP iodide influx fluorescence, ionomycin | normalized B-score (activity score, 25-100; higher = stronger inhibition) at 10 µM | 1.2% of 310,000 active;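 active means ratio plate-corrected score three or more library SD toward inhibition, starting fluorescence score within five deviations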;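 further: score derived from kinetic fluorescence span divided by baseline fluorescence per well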
ANO1 activ: activates or potentiates the mouse TMEM16A chloride channel; Q8BHY3; HEK293 TMEM16A/YFP-H148Q/I152L, iodide quench fluorescence; active compounds read low; B-score at 10 µM; 0.3% of 340,000 active; AID 623877;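 active means fluorescence-ratio B-score plate-corrected deviation score at least 3 library SD below zero, with starting fluorescence score within 5 deviations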;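 further: channel opened by trigger with iodide after compound preincubation; score built on the fluorescence ratio of max minus min over baseline; more negative score means more quench and so TMEM16A activation or potentiation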
CHT inh: inhibitors of human choline transporter CHT. Q9GZV3. CHT-expressing cells, membrane potential dye, choline response; active compounds read low. B-score at 10 µM. 0.86% of 310,000 active. AID 488975;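 active means B-score over 3 SD under the library average, and starting fluorescence ratio not unusually high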;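 further: choline stimulus applied at its EC90 after an EC20 pre-addition; B-score computed on integrated fluorescence ratio after choline addition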
TMEM16A reconf: re-confirmation of mouse TMEM16A chloride channel inhibitors; 39% of 2,300 active; HEK293 TMEM16A/YFP-H148Q, iodide quench fluorescence; ionomycin added to raise cell calcium; shares compounds with ANO1 block; inhibition, % at 10 µM;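 active means mean duplicate percent inhibition, scaled so buffer wells are 0 and the reference blocker 100, over three buffer SD above buffer mean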
HEK293 Ca mobil: alters calcium mobilization in TMEM16A HEK293 cells, counter-screen; shares compounds with ANO1 block; TMEM16A/YFP HEK293, Fluo4 calcium mobilization; calcium response (% of ionomycin), % at 10 µM; 2% of 2,300 active; AID 652231;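 active means duplicate-averaged calcium signal over 20% of the ionomycin maximum, relative to buffer baseline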;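 further: each well's signal is peak minus trough fluorescence divided by its pre-addition baseline; 0% = buffer wells and 100% = ionomycin wells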
YFP-HEK293 quench: parental YFP-HEK293 iodide quench counter-screen activity. ionomycin. 2,300 tested, under 10 active. shares compounds with ANO1 block. YFP ratio F(max-min)/F0 at 10 µM;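 active means yellow fluorescent protein signal ratio exceeding the buffer control mean by over 5 SD of those controls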;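 further: ratio is mean of duplicate wells from kinetic YFP trace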
ClC-1 inh: rat ClC-1 inhibition, TMEM16A specificity screen; shares compounds with ANO1 block; 2,300 tested, under 10 active; CHO ClC-1-YFP, iodide influx fluorescence quench; iodide control reads 0, buffer control 100; ratio percent, % at 10 µM;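 active means duplicate-mean ratio percent above the mean of iodide-only control wells, which defines zero, plus 5 of their SD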;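 further: higher percent means stronger block of ClC-1 iodide influx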
The depositor's hits bear a star. The list is not random: actives were taken first. Their share in the collection is about 2.4%.

`CCc1ccc(CN2CCC(n3nccc3NC(=O)c3ccccc3)CC2)o1` gave CHT PAM inactive, ANO1 block inactive, ANO1 activ inactive and CHT inh inactive.
`CC1=CC(C)C(C(=O)O)C(C(=O)O)C1` (stereo unspecified) gave CHT PAM inactive, ANO1 block 100*, ANO1 activ inactive, CHT inh inactive, TMEM16A reconf inactive, HEK293 Ca mobil inactive, YFP-HEK293 quench -0.83 and ClC-1 inh -5.0.
CN1CCN(c2c([N+](=O)[O-])cnc3ccccc23)CC1 was read as CHT PAM inactive, ANO1 block inactive, ANO1 activ inactive and CHT inh inactive.
COc1cccc(C(=O)/C(C#N)=N/Nc2cccc(-c3ccnc(C)n3)c2)c1 was read as CHT PAM inactive, ANO1 block 100*, ANO1 activ inactive, CHT inh inactive, TMEM16A reconf inactive, HEK293 Ca mobil inactive, YFP-HEK293 quench -1.03 and ClC-1 inh -5.5.
Oc1ccccc1-c1cc(C(F)(F)C(F)F)[nH]n1 was read as CHT PAM inactive, ANO1 block 100*, ANO1 activ inactive, CHT inh inactive, TMEM16A reconf inactive, HEK293 Ca mobil inactive, YFP-HEK293 quench -0.825 and ClC-1 inh -13.0.
CCN(CC)S(=O)(=O)c1cccc(C(=O)Nc2nc3cc4c(cc3s2)OCCO4)c1 was read as CHT PAM inactive, ANO1 block 100*, ANO1 activ inactive, CHT inh inactive, TMEM16A reconf 20.0%*, HEK293 Ca mobil inactive, YFP-HEK293 quench -0.501 and ClC-1 inh -5.0.
`COc1ccc(C(C)=O)cc1CN1C(=O)NC(CC(C)C)C1=O` (stereo unspecified) gave CHT PAM inactive, ANO1 block inactive, ANO1 activ inactive and CHT inh inactive.
Screening Cc1ccccc1OCC(=O)N1N=C(C(F)(F)F)CC1(O)C(C)(C)C (stereo unspecified) returned CHT PAM inactive, ANO1 block 25*, ANO1 activ inactive, CHT inh inactive, TMEM16A reconf inactive, HEK293 Ca mobil inactive, YFP-HEK293 quench -1.06 and ClC-1 inh -4.0.
Screening O=C(Nc1cccc(C(F)(F)F)c1)/C(=C/c1ccco1)NC(=O)c1cccs1 returned CHT PAM inactive, ANO1 block inactive, ANO1 activ inactive and CHT inh inactive.
For CCn1c(CCNC(=O)c2cccs2)nnc1SCC(=O)Nc1ccc(Cl)cc1 the results were CHT PAM inactive, ANO1 block 25*, ANO1 activ inactive, CHT inh inactive, TMEM16A reconf inactive, HEK293 Ca mobil inactive, YFP-HEK293 quench -0.974 and ClC-1 inh -4.5.
CCCCCOC(=O)CSc1nnc(-c2cc(OC)c(OC)c(OC)c2)o1 was read as CHT PAM inactive, ANO1 block 25*, ANO1 activ inactive, CHT inh inactive, TMEM16A reconf inactive, HEK293 Ca mobil inactive, YFP-HEK293 quench -1.08 and ClC-1 inh -9.0.
Cc1ccc(NS(=O)(=O)c2cc3c4c(cccc4c2)C(=O)NC3=O)cc1C was read as CHT PAM inactive, ANO1 block inactive, ANO1 activ inactive and CHT inh inactive.
`CC(C)C(c1nnnn1C1CCCCC1)N1CCN(c2ncccn2)CC1` (stereo unspecified) gave CHT PAM inactive, ANO1 block 100*, ANO1 activ inactive, CHT inh inactive, TMEM16A reconf inactive, HEK293 Ca mobil inactive, YFP-HEK293 quench -1.22 and ClC-1 inh -14.0.
`CCCCc1cc(=O)oc2cc(C)cc(OCC(=O)NC(Cc3ccc(Cl)cc3)C(=O)O)c12` (stereo unspecified) gave CHT PAM inactive, ANO1 block inactive, ANO1 activ inactive and CHT inh inactive.
Screening COc1ccc(OC)c(S(=O)(=O)Nc2ccc(C(C)=O)cc2)c1 returned CHT PAM inactive, ANO1 block inactive, ANO1 activ inactive and CHT inh inactive.

Screening results as filed in PubChem.
